What is called % Inhibition is the drop in the measured response relative to a control, in per cent.

The test system of the test is P. falciparum stage V gametocytes. More on the design: BacTiter-Glo ATP luminescence viability of purified stage V gametocytes in 384-well plates, per cent inhibition versus DMSO. The conditions noted are these: 48 h, 5 µM; inhibitor. Here is the method:
Once purified, gametocytes were counted using a Neubauer chamber, and the density was adjusted to 2.5 x 10^5 gametocytes/mL. Fifty μL of the gametocyte suspension (1.25 x 10^4 gametocytes) were added to each well of the 384-well plate containing the compounds, using a Multidrop combi (Thermo Electron Corporation). Plates were shaken for 5 sec to homogenize and then incubated at 37°C for 48 h in an atmosphere of 5% CO2, 5% O2, 90% N2. The ATP level of each well was determined using the BacTiter-Glo reagent (Promega) according to the recommendations of the manufacturer. The BacTiter-Glo assay generates a ‘glow-type’ luminescent signal produced by the luciferase reaction, which consists of mono-oxygenation of luciferin catalyzed by luciferase in the presence of Mg^2+, ATP and molecular oxygen. The luminescence was measured using a plate reader (Victor V, Perkin Elmer). […] The background value was subtracted from every other value of the assay prior to further calculation. The average of 16 replicates of vehicle control (0.5% or 0.1% DMSO) represents 100% of signal. Related to this value, each test concentration was calculated as percentage of control. All the calculations were done using MS Excel software. The compounds which presented inhibition ≥ 90% at 5 μM were progressed to the assay at 1 μM. […]
For the molecule `CCC1CN2CCc3cc(OC)c(OC)cc3C2CC1CC1NCCc2cc(OC)c(OC)cc21` (centres unmarked) [TCMDC-125849], the “% Inhibition” value stood at 100.9%.
As to `CC[C@H]1CN2CCc3cc(OC)c(OC)cc3[C@@H]2C[C@@H]1C[C@H]1NCCc2cc(OC)c(OC)cc21` [TCMDC-125531], the “% Inhibition” value is recorded as 96.47%.

Values taken from publication PMC4552634, “A New Set of Chemical Starting Points with Plasmodium falciparum Transmission-Blocking Potential for Antimalarial Drug Discovery” (PLoS ONE, 2015).
